Measured values from ChEMBL document CHEMBL4513147, “CO-ADD screening of Armstrong State University (GA, USA) compounds”.
Results with a measured potency or affinity are listed apart.

system: Klebsiella pneumoniae; conditions: Concentration 32 ug.mL-1; ASSAY_TEST Inhibition of Bacterial Growth; detection method Absorption (OD600); MEDIA CAMHB; plate type 384well; NBS; CORNING #3640; time 18 hr

Structure (SMILES)	Inhibition [%]
COc1ccc2c(c1)CCC(=Cc1cncc(Br)c1)C2=O	10.09
COc1cccc2c1CCC(=Cc1ccoc1)C2=O	11.44
COc1cccc2c1CCC(=Cc1cccc(C=C3CCc4c(OC)cccc4C3=O)c1)C2=O	0.44
COc1ccc2c(c1)CCC(=Cc1cccnc1Br)C2=O	13.02
Cc1ccc(C=C2CN(C(=O)OC(C)(C)C)C/C(=C\c3ccc(C)cc3C)C2=O)c(C)c1	13.54
COc1ccc2c(c1)C(=O)C(=Cc1cccc(C=C3CCc4ccc(OC)cc4C3=O)c1)CC2	10.58
CC(C)(C)OC(=O)N1CC(=Cc2ccco2)C(=O)/C(=C/c2ccco2)C1	8.12
COc1cc2c(cc1OC)C(=O)C(=Cc1ccoc1)CC2	14.64
COc1ccc2c(c1)C(=O)C(=Cc1ccoc1)CC2	17.88
COc1ccc2c(c1)CCC(=Cc1ccc(OC)nc1)C2=O	13.52
COc1ccc2c(c1)CCC(=Cc1ccoc1)C2=O	11.83
COc1ccc(/C=C/C(=O)c2ccc(OCc3ccc(Br)cc3)cc2)cc1OC	12.55
COc1ccc2c(c1)C(=O)C(=Cc1cnccc1OC)CC2	13.46
COc1ccc2c(c1)CCC(=Cc1cnccc1OC)C2=O	11.4
COc1cccc2c1CCC(=Cc1ccco1)C2=O	9.39
COc1ccc2c(c1)C(=O)C(=Cc1ccccn1)CC2	11.4

Structure (SMILES)	Inhibition [%]
COc1ccc2c(c1)C(=O)C(=Cc1cccnc1Br)CC2	8.16
COc1ccc2c(c1)C(=O)C(=Cc1ccco1)CC2	14.42
COc1ccc2c(c1)C(O)C(=Cc1cccnc1Cl)CC2 (configuration not stated)	10.57
COc1ccc2c(c1)CCC(=Cc1ccco1)C2=O	10.81
COc1ccc2c(c1)CCC(=Cc1cccnc1)C2=O	16.02
COc1cc2c(cc1OC)C(=O)C(=Cc1ccco1)CC2	12.89
COc1ccc2c(c1)C(=O)C(=Cc1cccnc1OC)CC2	14.75
COc1ccc2c(c1)C(=O)C(=Cc1cncc(Br)c1)CC2	11.33
COc1ccc2c(c1)CCC(=Cc1ccccn1)C2=O	8.96
COc1ccc2c(c1)CCC(=Cc1cccnc1Cl)C2=O	12.5
COc1ccc2c(c1)C(=O)C(=Cc1cccnc1)CC2	13.34
COc1ccc2c(c1)CCC(=Cc1ccncc1)C2=O	14.05
COc1ccc2c(c1)C(=O)C(=Cc1cccnc1Cl)CC2	12.62
COc1ccc2c(c1)C(=O)C(=Cc1cccnc1Cl)CC2.Cl	17.3
CC(C)(C)OC(=O)N1CC(=Cc2ccoc2)C(=O)/C(=C/c2ccoc2)C1	21.57

system: Candida albicans; conditions: 32 ug/mL

Structure (SMILES)	Inhibition [%]
COc1ccc2c(c1)CCC(=Cc1cncc(Br)c1)C2=O	4.95
COc1cccc2c1CCC(=Cc1ccoc1)C2=O	10.1
COc1cccc2c1CCC(=Cc1cccc(C=C3CCc4c(OC)cccc4C3=O)c1)C2=O	12.4
COc1ccc2c(c1)CCC(=Cc1cccnc1Br)C2=O	3.93
Cc1ccc(C=C2CN(C(=O)OC(C)(C)C)C/C(=C\c3ccc(C)cc3C)C2=O)c(C)c1	-1.7
COc1ccc2c(c1)C(=O)C(=Cc1cccc(C=C3CCc4ccc(OC)cc4C3=O)c1)CC2	2.22
CC(C)(C)OC(=O)N1CC(=Cc2ccco2)C(=O)/C(=C/c2ccco2)C1	19.9
COc1cc2c(cc1OC)C(=O)C(=Cc1ccoc1)CC2	20
COc1ccc2c(c1)C(=O)C(=Cc1ccoc1)CC2	8.42
COc1ccc2c(c1)CCC(=Cc1ccc(OC)nc1)C2=O	3.72
COc1ccc2c(c1)CCC(=Cc1ccoc1)C2=O	5.64
COc1ccc(/C=C/C(=O)c2ccc(OCc3ccc(Br)cc3)cc2)cc1OC	14.1
COc1ccc2c(c1)C(=O)C(=Cc1cnccc1OC)CC2	2.37
COc1ccc2c(c1)CCC(=Cc1cnccc1OC)C2=O	-0.18
COc1cccc2c1CCC(=Cc1ccco1)C2=O	2.23
COc1ccc2c(c1)C(=O)C(=Cc1ccccn1)CC2	3.51

Structure (SMILES)	Inhibition [%]
COc1ccc2c(c1)C(=O)C(=Cc1cccnc1Br)CC2	1.26
COc1ccc2c(c1)C(=O)C(=Cc1ccco1)CC2	6.5
COc1ccc2c(c1)C(O)C(=Cc1cccnc1Cl)CC2 (configuration not stated)	15
COc1ccc2c(c1)CCC(=Cc1ccco1)C2=O	4.52
COc1ccc2c(c1)CCC(=Cc1cccnc1)C2=O	2.52
COc1cc2c(cc1OC)C(=O)C(=Cc1ccco1)CC2	36.5
COc1ccc2c(c1)C(=O)C(=Cc1cccnc1OC)CC2	2.73
COc1ccc2c(c1)C(=O)C(=Cc1cncc(Br)c1)CC2	3.19
COc1ccc2c(c1)CCC(=Cc1ccccn1)C2=O	0.77
COc1ccc2c(c1)CCC(=Cc1cccnc1Cl)C2=O	3.75
COc1ccc2c(c1)C(=O)C(=Cc1cccnc1)CC2	3.76
COc1ccc2c(c1)CCC(=Cc1ccncc1)C2=O	2.55
COc1ccc2c(c1)C(=O)C(=Cc1cccnc1Cl)CC2	6.91
COc1ccc2c(c1)C(=O)C(=Cc1cccnc1Cl)CC2.Cl	3.54
CC(C)(C)OC(=O)N1CC(=Cc2ccoc2)C(=O)/C(=C/c2ccoc2)C1	14.2
